Test results reported in ChEMBL document CHEMBL3988442, “University of Dundee, Small-Polar-MMV Screening Library” (2021).

target: AMP-activated protein kinase, AMPK (Homo sapiens) (UniProt P54646+O43741+P54619+Q9UGJ0+Q9Y478+Q13131+Q9UGI9); assay: AMP-dependent Kinase enzyme assay. An in vitro enzyme assay that detects ADP turnover that is directly proportional to AMPK activity. This uses naive AMPK that is activated during the assay with MK-8722; type: functional; parameters: scale not given: direction of the effect not stated beside the values; details: 30 µM

| SMILES | Percent Effect [%] |
| --- | --- |
| Cc1cc(C[S+]([O-])Cc2ccccc2C)no1 (stereo not given) | 5.62 |
| O=C(Nc1ccc2c(c1)C(=O)NC2=O)c1cccs1 | 16.2 |
| COc1ccccc1CN(C)C(=O)C[S+]([O-])Cc1cc(C)on1 (stereo not given) | -2.86 |
| COCCC(=O)N1CCCC(CCC(=O)Nc2ccc(Cl)cc2)C1 (stereo not given) | 5.38 |
| Cc1nn(CC(=O)NCC2(C(N)=O)CCOCC2)c(C)c1Cl | 2.14 |
| CCC(NC(=O)c1cnc(N(C)C)nc1C)c1ccncc1 (stereo not given) | 0.963 |
| CC(C)NC(=O)c1nc(Cn2c(C(F)F)nc3ccccc32)no1 | 12.9 |
| CC(C)(C)c1noc(CCC(=O)N2CCNC(=O)C2)n1 | -9.99 |
| CCC(=O)NC(CC)c1ccccc1C (stereo not given) | 7.08 |
| Cc1cc(=O)[nH]c(-n2nc(-c3cccs3)cc2N)n1 | -13.8 |
| CCS(=O)(=O)N1Cc2ccccc2CC1C(=O)OCc1cc(C)no1 (stereo not given) | 5.87 |
| COc1ncc(NCc2ccsc2)cc1C(N)=O | 5.38 |
| O=C(Cn1cccn1)N1CCC(c2nnc(-c3ccsc3)o2)CC1 | 14 |
| Cc1cncc(C2CCN(Cc3cnc(C)nc3)CC2)n1 | 9.99 |
| CN(Cc1ccc(C#N)cc1)C(=O)c1ccn(C)c(=O)c1 | 5.01 |
| Oc1ccc(Br)c(CNc2cccc(-c3nnc[nH]3)c2)c1 | 23.8 |
| COC(=O)c1ccc(Cn2cnc(C#N)n2)cc1 | 1.34 |
| Cc1ccc2ncccc2c1CN1CC[C@H](N(C)C)[C@H](CCC(=O)O)C1 | -2.6 |
| COC[C@]1(O)CCN(c2cc(C3CC3)ncn2)CC1(C)C | 10.6 |
| Cc1ccc2c(c1)cc(CN1CC[C@](C)(O)[C@H](C)C1)n2C | 9.89 |

| SMILES | Percent Effect [%] |
| --- | --- |
| O=C(NCCc1cc(N2CCOCC2)nc(NC2CC2)n1)C1CC1 | 23.1 |
| CC(C)N(Cc1ccc(C(=O)O)o1)C(C)C | 2.21 |
| O=C(CCn1cc(Cl)cn1)N1CCC2(CC1)OCCCC2O (stereo not given) | -8.21 |
| Cc1nsc(C(=O)NCCc2ccc(S(N)(=O)=O)cc2)n1 | 2.83 |
| CC(c1nccs1)N(C)S(=O)(=O)NCc1ccccc1 (stereo not given) | -1.57 |
| CSCC[C@H](NC(C)=O)C(=O)N(C)Cc1ccc(-n2cccn2)cc1 | -8.05 |
| Nc1ccnc(N2CCC(c3nccn3CC3CC3)CC2)n1 | -3.62 |
| CC1(C)CC(CN2CCC3(CCC(=O)N(CCO)C3)CC2)CCO1 (stereo not given) | -1.98 |
| CCSc1cc(C(=O)N(CC(F)F)C(C)C)ccn1 | 2.16 |
| CC(C)N1CCC(CC(=O)NCCc2cc(O)ncn2)CC1 | -10.1 |
| Cc1sc(Oc2ccccc2Cl)nc1C(=O)O | 10.7 |
| Cc1nnc(SCCCNc2cc(C3CC3)ncn2)s1 | 15.2 |
| CCCNc1ncc(CN2CCOC(Cc3cccc(F)c3)C2)cn1 (stereo not given) | 6.84 |
| O=C(c1ccccc1)C1CCN(C(=O)CC2COCCN2)CC1 (stereo not given) | 1.36 |
| COc1ccc(C)cc1CN(CC(N)=O)C(C)C | 0.855 |
| CCC1COCCN1C(=O)NCc1nccn1Cc1ccccc1 (stereo not given) | -0.566 |
| CCCn1ccnc1-c1cccc(NC2CCOC2)c1 (stereo not given) | 1.21 |
| CC1(C)OC(=O)N(CCOc2ccc(F)cc2)C1=O | 5.04 |
| Cc1nc(CN2CCc3ccc(S(N)(=O)=O)cc32)oc1C | -7.39 |
| Cc1nc(O)cc(CN2C[C@H](NS(=O)(=O)N(C)C)[C@@H](C3CC3)C2)n1 | -5.32 |
